Test results from PubChem BioAssay (NCATS).

test: qHTS profiling of the MIPE4 collection as inhibitors of Plasmodium falciparum (DD2) proliferation (AID 743345); settings: P. falciparum Dd2 in erythrocytes, SYBR Green DNA, 72 h; at 28.5 µM (top of the series) unless noted
Summary of the method: (§1)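 Parasite DNA was quantified by SYBR Green I fluorescence (ex 485, em 535 nm) after overnight lysis in saponin/Triton buffer at room temperature. Cultures at 0.3% parasitemia and 2.5% hematocrit were first exposed to compound for 72 h at 37 C; signals were normalised to artemisinin (0.29 uM) and vehicle wells.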

| SMILES | parasite growth remaining, % of DMSO control (lower = more inhibition) |
| --- | --- |
| CN1CCN(c2c(F)cc3c(=O)c(C(=O)O)cn(CCF)c3c2F)CC1 | 95.4% |
| CS(=O)(=O)c1ccc([C@@H](O)[C@@H](CO)NC(=O)C(Cl)Cl)cc1 | 51.5% |
| N[C@@H](Cc1ccc(O)c(O)c1)C(=O)O | 114% |
| CC(C)NCC(O)c1ccc(NS(C)(=O)=O)cc1 (stereo unspecified) | 94.6% |
| CNNCc1ccc(C(=O)NC(C)C)cc1 | 93.3% |
| O=C(O)c1cc(=O)[nH]c(=O)[nH]1 | 144% |
| O=c1cc(O)c(Cl)c[nH]1 | 122% |
| COc1ccc(C(=O)CC(=O)c2ccc(C(C)(C)C)cc2)cc1 | 88.2% |
| CCN(CC)CC#CCOC(=O)C(O)(c1ccccc1)C1CCCCC1 (stereo unspecified) | 58.4% |
| CN(CCOc1ccc(CC2SC(=O)NC2=O)cc1)c1ccccn1 (stereo unspecified) | 93.4% |
| C[C@@H]1C[C@H]2[C@@H]3CCC4=CC(=O)C=C[C@]4(C)[C@@]3(Cl)[C@@H](O)C[C@]2(C)[C@@]1(OC(=O)c1ccco1)C(=O)CCl | 7.88% |
| COCCCOc1cc(C[C@@H](C[C@H](N)[C@@H](O)C[C@H](C(=O)NCC(C)(C)C(N)=O)C(C)C)C(C)C)ccc1OC | 119% |
| CC(C)(C)C(=O)OCOP(=O)(COCCn1cnc2c(N)ncnc21)OCOC(=O)C(C)(C)C | 96.8% |
| NC(=O)c1cccnc1 | 97.3% |
| Oc1c(Cl)cc(Cl)c2cccnc12 | 94.2% |

test: qHTS profiling of the MIPE4 collection as inhibitors of Plasmodium falciparum (DD2) proliferation (Rep 2) (AID 743346); settings: P. falciparum Dd2 in erythrocytes, SYBR Green DNA, 72 h; at 28.5 µM (top of the series) unless noted
Summary of the method: as §1

| SMILES | parasite growth, % of control (lower = inhibition) |
| --- | --- |
| CC(C)OC(=O)C(C(=O)OC(C)C)=C1SC=CS1 | 72.6% |
| CCOC(=O)[C@H](CCc1ccccc1)N[C@H]1CCc2ccccc2N(CC(=O)O)C1=O | 22.6% |
| S=P(N1CC1)(N1CC1)N1CC1 | 15.4% |
| Nc1nc(F)nc2c1ncn2[C@@H]1O[C@H](CO)[C@@H](O)[C@@H]1O | 12% |
| CNS(=O)(=O)CCc1ccc2[nH]cc(C3CCN(C)CC3)c2c1 | 92.8% |
| CC1CC2C3CCC4=CC(=O)C=C[C@]4(C)[C@@]3(F)[C@@H](O)C[C@]2(C)[C@@]1(O)C(=O)CO (stereo partly specified) | 85.8% |
| Nc1nc(=S)c2[nH]cnc2[nH]1 | 51.3% |
| Cc1nnc(NS(=O)(=O)c2ccc(N)cc2)s1 | 8.26% |
| O=S(=O)(O)CCS | 78.8% |
| CCCCc1oc2ccc(NS(C)(=O)=O)cc2c1C(=O)c1ccc(OCCCN(CCCC)CCCC)cc1 | 18.2% |
| COc1cc([C@@H]2c3cc4c(cc3[C@H](O)[C@H]3COC(=O)[C@H]23)OCO4)cc(OC)c1OC | 10.2% |
| O=C(NCC1CN(c2ccc(N3CCOCC3=O)cc2)C(=O)O1)c1ccc(Cl)s1 (stereo unspecified) | 80.7% |
| NC(=O)N1c2ccccc2CC(=O)c2ccccc21 | 187% |
| Cc1onc(-c2ccccc2Cl)c1C(=O)N[C@@H]1C(=O)N2[C@@H]1SC(C)(C)[C@@H]2C(=O)O | 79% |
| Cc1cccc(Nc2ccncc2S(=O)(=O)NC(=O)NC(C)C)c1 | 125% |
| CCn1cc(C(=O)O)c(=O)c2cc(F)c(N3CCN(C)CC3)cc21 | 52.8% |
| CCCc1nc(C)c2c(=O)[nH]c(-c3cc(S(=O)(=O)N4CCN(CC)CC4)ccc3OCC)nn12 | 33.2% |

| SMILES | parasite growth, % of control (lower = inhibition) |
| --- | --- |
| O[C@@H](CNC[C@H](O)[C@H]1CCc2cc(F)ccc2O1)[C@@H]1CCc2cc(F)ccc2O1 | 19.2% |
| CN1CCN(c2c(F)cc3c(=O)c(C(=O)O)cn(CCF)c3c2F)CC1 | 106% |
| CS(=O)(=O)c1ccc([C@@H](O)[C@@H](CO)NC(=O)C(Cl)Cl)cc1 | 55.8% |
| N[C@@H](Cc1ccc(O)c(O)c1)C(=O)O | 64.9% |
| CC(C)NCC(O)c1ccc(NS(C)(=O)=O)cc1 (stereo unspecified) | 30.5% |
| CNNCc1ccc(C(=O)NC(C)C)cc1 | 68.8% |
| O=C(O)c1cc(=O)[nH]c(=O)[nH]1 | 89% |
| O=c1cc(O)c(Cl)c[nH]1 | 20.4% |
| COc1ccc(C(=O)CC(=O)c2ccc(C(C)(C)C)cc2)cc1 | 6.24% |
| CCN(CC)CC#CCOC(=O)C(O)(c1ccccc1)C1CCCCC1 (stereo unspecified) | 16.6% |
| CN(CCOc1ccc(CC2SC(=O)NC2=O)cc1)c1ccccn1 (stereo unspecified) | 95.7% |
| C[C@@H]1C[C@H]2[C@@H]3CCC4=CC(=O)C=C[C@]4(C)[C@@]3(Cl)[C@@H](O)C[C@]2(C)[C@@]1(OC(=O)c1ccco1)C(=O)CCl | 10.6% |
| COCCCOc1cc(C[C@@H](C[C@H](N)[C@@H](O)C[C@H](C(=O)NCC(C)(C)C(N)=O)C(C)C)C(C)C)ccc1OC | 50.1% |
| CC(C)(C)C(=O)OCOP(=O)(COCCn1cnc2c(N)ncnc21)OCOC(=O)C(C)(C)C | 97.4% |
| NC(=O)c1cccnc1 | 122% |
| Oc1c(Cl)cc(Cl)c2cccnc12 | 45.4% |

test: qHTS profiling of the MIPE4 collection as inhibitors of Plasmodium falciparum (HB3) proliferation (AID 743347);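 further: plate controls were DMSO vehicle wells for no effect and artemisinin wells for full effect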; settings: P. falciparum HB3 in erythrocytes, SYBR Green DNA, 72 h; at 28.5 µM (top of the series) unless noted
Summary of the method: as §1

| SMILES | growth, % of control |
| --- | --- |
| CC(C)OC(=O)C(C(=O)OC(C)C)=C1SC=CS1 | 91.6% |
| CCOC(=O)[C@H](CCc1ccccc1)N[C@H]1CCc2ccccc2N(CC(=O)O)C1=O | 11.1% |
| S=P(N1CC1)(N1CC1)N1CC1 | 3.94% |
| CNS(=O)(=O)CCc1ccc2[nH]cc(C3CCN(C)CC3)c2c1 | 92.7% |
| Cc1nnc(NS(=O)(=O)c2ccc(N)cc2)s1 | 38.9% |
| O=C(NCC1CN(c2ccc(N3CCOCC3=O)cc2)C(=O)O1)c1ccc(Cl)s1 (stereo unspecified) | 59.9% |
| NC(=O)N1c2ccccc2CC(=O)c2ccccc21 | 102% |
| Cc1cccc(Nc2ccncc2S(=O)(=O)NC(=O)NC(C)C)c1 | 95.2% |
| CCCc1nc(C)c2c(=O)[nH]c(-c3cc(S(=O)(=O)N4CCN(CC)CC4)ccc3OCC)nn12 | 9.8% |
| O[C@@H](CNC[C@H](O)[C@H]1CCc2cc(F)ccc2O1)[C@@H]1CCc2cc(F)ccc2O1 | 8.28% |
| CS(=O)(=O)c1ccc([C@@H](O)[C@@H](CO)NC(=O)C(Cl)Cl)cc1 | 56.8% |
| CC(C)NCC(O)c1ccc(NS(C)(=O)=O)cc1 (stereo unspecified) | 52.5% |
| CNNCc1ccc(C(=O)NC(C)C)cc1 | 68.9% |
| O=C(O)c1cc(=O)[nH]c(=O)[nH]1 | 107% |
| O=c1cc(O)c(Cl)c[nH]1 | 21.5% |
| CN(CCOc1ccc(CC2SC(=O)NC2=O)cc1)c1ccccn1 (stereo unspecified) | 60.7% |
| C[C@@H]1C[C@H]2[C@@H]3CCC4=CC(=O)C=C[C@]4(C)[C@@]3(Cl)[C@@H](O)C[C@]2(C)[C@@]1(OC(=O)c1ccco1)C(=O)CCl | 6.95% |
| CC(C)(C)C(=O)OCOP(=O)(COCCn1cnc2c(N)ncnc21)OCOC(=O)C(C)(C)C | 82.4% |
